From article PMC4336329 (PLoS ONE, 2015)
The whole screen tested about 310,000 compounds, of which about 14,000 (4.5%) showed an effect of 50% or more. The effect is printed as a negative number. What follows is part of a selection rich in strong results, with near analogues and random picks from the rest.

Target: human ether-à-go-go-related gene (hERG) potassium channel (human, UniProt Q12809)
Assay: primary screen, population patch clamp on CHO cells stably expressing hERG; higher = less effect of the substance
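Further: peak tail current of the secondary pulse compared with the same well before compound.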

Chain of human ether-à-go-go-related gene (hERG) potassium channel (Q12809 whole entry, looked up): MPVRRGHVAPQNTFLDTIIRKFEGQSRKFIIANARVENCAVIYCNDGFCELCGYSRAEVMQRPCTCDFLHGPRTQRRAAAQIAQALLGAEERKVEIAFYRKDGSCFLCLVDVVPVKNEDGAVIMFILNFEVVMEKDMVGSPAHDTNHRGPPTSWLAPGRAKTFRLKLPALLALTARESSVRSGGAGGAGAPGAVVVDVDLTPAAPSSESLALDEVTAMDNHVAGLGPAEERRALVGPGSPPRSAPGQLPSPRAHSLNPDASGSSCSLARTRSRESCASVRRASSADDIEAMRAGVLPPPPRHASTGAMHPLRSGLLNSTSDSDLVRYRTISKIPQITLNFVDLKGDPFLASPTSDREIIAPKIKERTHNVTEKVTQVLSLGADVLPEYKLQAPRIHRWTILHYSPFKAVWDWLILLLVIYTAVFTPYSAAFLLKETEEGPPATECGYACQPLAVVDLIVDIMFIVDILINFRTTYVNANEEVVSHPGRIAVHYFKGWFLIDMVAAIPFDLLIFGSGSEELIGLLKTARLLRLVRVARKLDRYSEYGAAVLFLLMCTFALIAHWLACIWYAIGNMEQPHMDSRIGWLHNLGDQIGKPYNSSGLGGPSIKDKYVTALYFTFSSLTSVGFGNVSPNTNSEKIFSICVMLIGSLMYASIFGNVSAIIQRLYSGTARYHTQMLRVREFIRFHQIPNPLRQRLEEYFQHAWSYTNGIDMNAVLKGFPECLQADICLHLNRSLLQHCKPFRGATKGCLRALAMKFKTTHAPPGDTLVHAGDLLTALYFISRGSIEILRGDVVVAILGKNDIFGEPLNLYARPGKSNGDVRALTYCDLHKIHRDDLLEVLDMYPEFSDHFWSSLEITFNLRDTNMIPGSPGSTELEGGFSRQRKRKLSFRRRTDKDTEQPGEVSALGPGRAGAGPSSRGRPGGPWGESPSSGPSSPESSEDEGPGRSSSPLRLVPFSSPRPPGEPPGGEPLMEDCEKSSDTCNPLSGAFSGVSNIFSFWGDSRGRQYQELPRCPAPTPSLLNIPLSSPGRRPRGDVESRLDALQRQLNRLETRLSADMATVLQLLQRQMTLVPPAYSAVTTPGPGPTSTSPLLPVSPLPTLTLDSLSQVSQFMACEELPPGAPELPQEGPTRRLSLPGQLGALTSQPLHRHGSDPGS

Row | SMILES | hERG current change (%, negative = inhibition) at 10uM [%]
1 | CCOc1ccccc1Cn1c(=O)sc2ccccc21 | 7.43
2 | CCOc1ccc(-n2cnnn2)cc1S(=O)(=O)N1CCCCC1 | -10.1
3 | Cc1cc(C)n2nc(SCC(=O)c3cc(C)n(CC4CCCO4)c3C)nc2n1 (stereo not shown) | 1.05
4 | COc1ccc(NC(=O)CSc2ncn[nH]2)c([N+](=O)[O-])c1 | -4.71
5 | O=C(N/N=C/c1cccc([N+](=O)[O-])c1)C(=O)N1CCCCCC1 | -52.5
6 | COc1cccc(OCC(O)CN2CCN(CCO)CC2)c1.Cl (stereo not shown) | 15.7
7 | O=C(c1ccncc1)N1CCN(S(=O)(=O)c2cccc(F)c2)CC1 | 7.6
8 | COc1cc(CN2CCN(C(=O)c3cccc4ccccc34)CC2)cc(OC)c1OC.O=C(O)C(=O)O | 4.24
9 | Nc1nc(NCCc2ccccc2)nc(NCc2ccccc2)c1[N+](=O)[O-] | 20.4
10 | Cc1ccc(Cn2nnnc2CN2CCC(NC(=O)C(C)(C)C)CC2)cc1.Cl | 0.395
11 | CCc1cc(=O)oc2c(C)c(O)c(CN3CCCCC3)cc12 | -0.833
12 | CCc1ccc(NC(=O)CSc2nnnn2-c2cccnc2)cc1 | -15.4
13 | CCOC(=O)c1cc2c(=O)n3ccccc3nc2n(CCCOC)c1=NC(=O)c1ccncc1 | -87.3
14 | O=c1cc(/N=C/c2coc3c(ccc4ccccc43)c2=O)[nH]c(=S)[nH]1 | 11
15 | COc1ccc(NC(=O)CCNS(=O)(=O)c2ccc(NC(C)=O)cc2)cc1Cl | 22.8
16 | COc1ccc(-n2nc3c(N4CCC(C(=O)NC5CCCCC5)CC4)nnc(C)c3c2C)cc1 | -5.39
17 | Cc1ccc(C)c(S(=O)(=O)N2CCN(CC(=O)NC(=O)NCc3ccccc3)CC2)c1 | -9.97
18 | COc1ccc2[nH]c(C(=O)N3CCC(CO)(Cc4cccc(C(F)(F)F)c4)CC3)c(C)c2c1 | 7.98
19 | COc1cc2c(cc1OC)C(c1cccs1)N(C(=O)c1ccc(S(=O)(=O)N(C)C)cc1)CC2 (stereo not shown) | -72.6
20 | COc1ccc(Cl)cc1N/C(N)=N/c1nc(C)cc(C)n1 | -84.2
21 | CC1(C)CC(=O)C(C=NCC(N)=O)=C(O)C1 | -19.5
22 | COc1ccc(CCC(=O)OC(C)C(=O)c2ccc(C)cc2)cc1 (stereo not shown) | 0.769

Row | SMILES | hERG current change (%, negative = inhibition) at 10uM [%]
23 | COc1cccc(C2C=C(c3ccc(OC)cc3OC)Nc3nnnn32)c1 (stereo not shown) | 1.76
24 | CCn1c(SCC(=O)N2CCCc3ccccc32)nc2c(c1=O)SC(C)C2 (stereo not shown) | -24.7
25 | Cc1cccc(NC(=O)CSCC(=O)N(C)CC(=O)Nc2cccc(F)c2)c1 | -3.01
26 | COc1ccc(NC(=O)N2CCC(c3ccccc3)C2)c(OC)c1 (stereo not shown) | -1.5
27 | CCN(C(=S)Nc1cccc(C)c1)c1ccccc1 | 13.2
28 | COc1cc(NC(=O)c2c3c(nc4ccccc24)CCC3)cc(OC)c1 | 11.3
29 | S=c1[nH]nc(COc2ccccc2)n1/N=C/c1ccncc1 | 7.06
30 | COc1ccc(OCC(=O)NNC(=O)c2nn(C)c(=O)c3ccccc23)cc1 | -21.1
31 | COc1cccc(CC(Cc2nc3ccccc3[nH]2)c2nc3ccccc3[nH]2)c1 (stereo not shown) | -33
32 | c1ccc2[nH]c(CSc3ncnc4c3oc3ccccc34)nc2c1 | -21.4
33 | O=C(CSc1nnc(CNc2ccc(F)cc2)o1)N1CCN(C(=O)c2ccco2)CC1 | -50.8
34 | CCOC(=O)C1=C(CN2CCC(C)CC2)NC(=O)NC1c1ccc(Cl)cc1 (stereo not shown) | -37.6
35 | CCN(CC)S(=O)(=O)c1ccc(N2CCCC2)c(C(=O)OCC(=O)N2CCCC2)c1 | -3.73
36 | O=C(Nc1cccc(Cl)c1N1CCOCC1)c1ccco1 | -8.08
37 | Brc1ccc(OCc2nc(-c3ccccn3)n[nH]2)cc1 | -3.04
38 | CNC(=O)CSc1nnnn1-c1ccc(C)cc1C | 7.63
39 | Cc1cc(=O)[nH]c2c(C)cc(S(=O)(=O)N3CCCCC3)cc12 | 4.69
40 | CCc1ccccc1NC(=O)C1CCCN1S(=O)(=O)c1ccc(-c2ccc(=O)[nH]n2)s1 (stereo not shown) | -54.7
41 | COCc1ccc(C(=O)N2CCCC(N(C)CCc3ccc(OC)c(OC)c3)C2)s1 (stereo not shown) | -62.4
42 | CCOc1ccc(N(CC(=O)NCc2ccccc2)S(C)(=O)=O)cc1 | -10.9
43 | Cc1ccc(N2CC(C(=O)OCc3ccc([N+](=O)[O-])cc3)CC2=O)cc1 (stereo not shown) | -58.5
44 | CCn1cc(S(=O)(=O)N2CCCC2)cn1 | 8.1

Row | SMILES | hERG current change (%, negative = inhibition) at 10uM [%]
45 | Cc1ccc(S(=O)(=O)N(C)CC(=O)O/N=C(\N)c2cccc([N+](=O)[O-])c2)cc1 | -66.8
46 | Cc1ccc(C(=O)N/C(=C\c2cccs2)C(=O)N2CCOCC2)cc1C | -19
47 | O=C(CCc1ccccc1)Nc1cccc(NC(=O)CCc2ccccc2)c1 | -13.4
48 | O=C(c1ccco1)N1CCN(Cc2cc(=O)c(OCc3ccccc3)co2)CC1 | -25.5
49 | COc1ccccc1C(=O)NNC(=O)c1nn(Cc2ccccc2)c(=O)c2ccccc12 | -14
50 | Cl.c1ccc(CCNCc2cccnc2)cc1 | -0.175
51 | Cc1ccc(CN2CCN(Cc3ccc(-n4cccn4)cc3)CC2CCO)cc1 (stereo not shown) | -78.1
52 | COc1cc(OC)c2c(-c3ccccc3)cc(=O)oc2c1C(CC(=O)N1CCOCC1)c1ccc2c(c1)OCO2 (stereo not shown) | 1.51
53 | CN1CCN(C(=O)CC2C(=O)NCCN2Cc2ccc(-c3ccccc3)cc2)CC1 (stereo not shown) | 2.25
54 | CC1CCN(S(=O)(=O)c2cccc(C(=O)Nc3ccccn3)c2)CC1 | -22.1
55 | N=c1c(C(=O)NCCN2CCOCC2)cc2c(=O)n3ccccc3nc2n1CCc1ccccc1 | -72.5
56 | CCOC(=O)C1CCN(C(=O)/C=C/c2ccccc2)CC1 | -16.8
57 | CS(=O)(=O)N1CCC(C(=O)N2CCC(Cc3ccccc3)CC2)CC1 | -15.1
58 | COc1ccc(-n2c(C)cc(C(=O)CSc3nnc(-c4ccoc4C)n3C)c2C)cc1 | -31.1
59 | O=C(O)c1cc(S(=O)(=O)N2CCCCC2)sc1Cl | 17
60 | O=C(NCCc1c[nH]c2ccccc12)/C(=C/c1ccco1)NC(=O)c1ccco1 | -42.5
61 | COc1ccc(S(=O)(=O)N2CCCN(CC(=O)Nc3ccccc3F)CC2)cc1 | -55.7
62 | Cc1ccc2[nH]c3c(=O)n(CCC4=CCCCC4)cnc3c2c1 | 4.95
63 | CCOC(=O)N1CCN(C(=O)/C(=C/c2ccc(F)cc2)NC(=O)c2ccccc2)CC1 | -48.5
64 | O=C(CN1C2CCCC1CC(NC(=O)c1ccco1)C2)Nc1ccccc1 (stereo not shown) | -45.2
65 | Cc1ccc(C)c(N=Cc2c(O)c3ccccc3oc2=O)c1 | 16.3
66 | NC(=O)COc1cccc(/C=N/NC(=O)c2ccc(-n3cccc3)cc2)c1 | 13.5

Row | SMILES | hERG current change (%, negative = inhibition) at 10uM [%]
67 | O=C(Nc1ncnc2sc3c(c12)CCC3)c1ccco1 | -4.5
68 | CC(Oc1ccc2c3c(c(=O)oc2c1)CCCC3)C(=O)NCc1ccncc1 (stereo not shown) | 4.36
69 | O=C(NCC1CCCO1)C(c1ccncc1)N(Cc1cccs1)C(=O)Cn1nnc(-c2ccc(F)cc2)n1 (stereo not shown) | -60.1
70 | Cc1ccc(S(=O)(=O)N2CCC(C(=O)OCC(=O)N(C)Cc3ccccc3)CC2)cc1C | -12
71 | CCOC(=O)N1CCN(Cc2nc(-c3ccc(Cl)cc3)no2)CC1 | -30.6
72 | CC1CCN(C(=O)c2cc3c(=O)n4ccccc4nc3s2)CC1 | 18.7
73 | C[C@@H]1C(=O)O[C@H]2[C@H](O)[C@@]34[C@H]5C[C@@H](C(C)(C)C)[C@]36[C@@H](OC(=O)[C@@H]6O)O[C@@]4(C(=O)O5)[C@@]12O | 21.2
74 | Cc1ccc(CNC(=O)CSc2nc3[nH]ncc3c(=O)[nH]2)cc1 | 4.89
75 | O=[N+]([O-])c1cc(S(=O)(=O)N2CCOCC2)ccc1OCc1cccc(Cl)c1 | 1.31
76 | COc1ccc(CN2C3CCCC2CC(NC(=O)Nc2cccc(C)c2)C3)cc1 (stereo not shown) | -75.3
77 | CC(=Nc1ccccc1)c1sc2ccccc2c1O | -10.8
78 | CSc1ncc(Cl)c(C(=O)Nc2ccccc2C)n1 | 6.48
79 | O=C(c1cc(-c2ccncc2)nc2ccccc12)N1CCC2(CC1)OCCO2 | -25.9
80 | C=C1CCN([C@@H](C)C(=O)NCc2ccc(OC)cc2)S(=O)(=O)c2ccccc21 | -6.66
81 | C/C=C/c1ccc(OCCN2CCc3ccccc3C2)c(OC)c1 | -77.7
82 | CN1CCN(c2ccc(NC(=O)c3ccc4ccccc4c3)cc2)CC1 | -66.1
83 | CC1CCc2sc(C(=O)NCC(C)(C)N3CCOCC3)cc2C1 (stereo not shown) | -32.6
84 | CC1CC(C)CN(S(=O)(=O)c2ccc3oc(=O)ccc3c2)C1 (stereo not shown) | -59.5
85 | COc1ccc(NC(=O)Cn2nnc(C(=O)NCc3ccc4c(c3)OCO4)c2N)cc1 | 18.4
86 | O=C1C2C3C=CC(C3)C2C(=O)N1Nc1ccc([N+](=O)[O-])cc1[N+](=O)[O-] (stereo not shown) | 3.34
87 | CCCc1ccc(OCC(O)CN2CCN(c3ccccc3)CC2)cc1.Cl (stereo not shown) | -46.5
88 | Cc1cc(C(=O)N2CCN(Cc3ccc4c(c3)OCO4)CC2)on1 | -4.02
